Measured values from PubChem BioAssay.
Where “and” joins values, the source holds several entries; their conditions need not be identical. Equal entries are not always repeated. Calls of active or inactive are those of the source.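 How the source made its calls, unless noted: active means compounds killing one labelled cell type while sparing the other, by normalised counts and ratio limits, not self-fluorescent; inactive means the rest.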

Assay: modulation of C. elegans fzo-1 (AID 1259413; call rule not given here;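 further: fzo-1 mutant C. elegans worms in liquid wells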)
Conditions: C. elegans fzo-1 modulator screen, mean read-out; stronger effect = higher value

| Compound | mean signal |
| --- | --- |
| C[C@H]1COc2c(C3(N)CC3)c(F)cc3c(=O)c(C(=O)O)cn1c23 | 269 (inactive) |
| CN(C)CC[C@@H](c1ccc(Cl)cc1)c1ccccn1 | 251 (inactive) |
| COCc1c(C(C)C)nc(C(C)C)c(/C=C/[C@@H](O)C[C@@H](O)CC(=O)O)c1-c1ccc(F)cc1 | 232 (inactive) |

Assay: differential killing of epithelial or mesenchymal cells, primary screen, imaging, PC-3E GFP, TEM4-18 mCherry, co-culture (AID 1345086);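 further: cells exposed to compound for 72 h before imaging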;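 on red/green cell ratio (normalised): normalised mesenchymal count divided by normalised epithelial count so high means epithelial killing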
Conditions: imaging cell counts, at 1 µM, actives lie on both sides, counts scaled to control wells, 1 = unselective

| Compound | red/green cell ratio (normalised) |
| --- | --- |
| COc1ccc(C(=O)NCc2ccc(OCCN(C)C)cc2)cc1OC | 0.88 (inactive) |
| CN1CCN(c2c(F)cc3c(=O)c(C(=O)O)cn4c3c2SCC4)CC1 | 1.06 (inactive) and 1.18 (inactive) |
| CC(=O)NS(=O)(=O)c1ccc(N)cc1 | 1.56 (inactive) |
| CCN1CCN(c2cc3c(cc2F)c(=O)c(C(=O)O)cn3C2CC2)CC1 | 1.09 (inactive) |
| CC(=O)OCC(=O)NCCCOc1cccc(CN2CCCCC2)c1 | 1.02 (inactive) |
| Clc1ccc2c(c1)CCc1cccnc1C2=C1CCNCC1 | 0.84 (inactive) and 1.39 (inactive) |
| CCc1c(C)[nH]c2c1C(=O)C(CN1CCOCC1)CC2 (stereo not given) | 1.03 (inactive) |
| CC(C)(C(=O)c1cccnc1)c1cccnc1 | 0.85 (inactive) |
| CC(Oc1c(Cl)cccc1Cl)C1=NCCN1 (stereo not given) | 1.37 (inactive) |
| COC(=O)C1=C(C)NC(C)=C(C(=O)OCC(C)C)C1c1ccccc1[N+](=O)[O-] (stereo not given) | 0.97 (inactive) |
| COc1cc2c(cc1OC)C(=O)C(CC1CCN(Cc3ccccc3)CC1)C2 (stereo not given) | 1.04 (inactive) |
| COc1ccc(CN2CCN(C(c3ccc(F)cc3)c3ccc(F)cc3)CC2)c(OC)c1OC | 1.08 (inactive) |
| Cc1cccc(C)c1NC(=O)C(C)N (stereo not given) | 0.66 (inactive) |
| CCN(CC)CCNC(=O)c1cc(Cl)c(N)cc1OC | 1.02 (inactive) |
| NC1CCN(c2nc3c(cc2F)c(=O)c(C(=O)O)cn3-c2ccc(F)cc2F)C1 (stereo not given) | 0.9 (inactive) |
| C[C@H]1COc2c(C3(N)CC3)c(F)cc3c(=O)c(C(=O)O)cn1c23 | 1.3 (inactive) and 0.88 (inactive) |

Same assay, conditions: imaging cell counts, measured here: epithelial PC-3E GFP cell survival, at 1 µM

| Compound | normalised cell number |
| --- | --- |
| COc1ccc(C(=O)NCc2ccc(OCCN(C)C)cc2)cc1OC | 1.24 |
| CN1CCN(c2c(F)cc3c(=O)c(C(=O)O)cn4c3c2SCC4)CC1 | 1.01 and 0.81 |
| CC(=O)NS(=O)(=O)c1ccc(N)cc1 | 0.84 |
| CCN1CCN(c2cc3c(cc2F)c(=O)c(C(=O)O)cn3C2CC2)CC1 | 1.12 |
| CC(=O)OCC(=O)NCCCOc1cccc(CN2CCCCC2)c1 | 0.98 |
| Clc1ccc2c(c1)CCc1cccnc1C2=C1CCNCC1 | 1.16 and 0.83 |
| CCc1c(C)[nH]c2c1C(=O)C(CN1CCOCC1)CC2 (stereo not given) | 0.94 |
| CC(C)(C(=O)c1cccnc1)c1cccnc1 | 1.21 |
| CC(Oc1c(Cl)cccc1Cl)C1=NCCN1 (stereo not given) | 0.85 |
| COC(=O)C1=C(C)NC(C)=C(C(=O)OCC(C)C)C1c1ccccc1[N+](=O)[O-] (stereo not given) | 1.11 |
| COc1cc2c(cc1OC)C(=O)C(CC1CCN(Cc3ccccc3)CC1)C2 (stereo not given) | 1.04 |
| COc1ccc(CN2CCN(C(c3ccc(F)cc3)c3ccc(F)cc3)CC2)c(OC)c1OC | 0.96 |
| Cc1cccc(C)c1NC(=O)C(C)N (stereo not given) | 1.32 |
| CCN(CC)CCNC(=O)c1cc(Cl)c(N)cc1OC | 1.09 |
| NC1CCN(c2nc3c(cc2F)c(=O)c(C(=O)O)cn3-c2ccc(F)cc2F)C1 (stereo not given) | 1.14 |
| C[C@H]1COc2c(C3(N)CC3)c(F)cc3c(=O)c(C(=O)O)cn1c23 | 0.98 and 1.07 |
